Test results published in the supplement of paper PMC10849652.
Targets with a hit are over-represented here; the source holds about 8,800 in all. About 0.5% of all pairs of compound and target were hits.

Tests used:
Test in all cases: log2 fold change, soluble protein after heating vs DMSO (PISA); higher = thermal stabilisation; K562 lysate, 10 uM; active = over 0.2 and 3.5 SD of the protein, either way, in both replicates (recomputed)
lapatinib = compound: CS(=O)(=O)CCNCc1ccc(-c2ccc3ncnc(Nc4ccc(OCc5cccc(F)c5)c(Cl)c4)c3c2)o1 [lapatinib]
How it was run: (§1)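 Values give the log-two fold change in thermal stability against solvent controls, from duplicates. Crude K562 extract at 1 mg/mL protein, made by dounce homogenisation in PBS pH 7.4 with 1 mM MgCl2, was treated with 10 μM compound for 30 min. After 3 min heating across 48°C-58°C, aliquots were pooled, adjusted to 0.5% NP-40 at 4°C and centrifuged at 21,000xg for 90 min. The supernatant was measured by TMTpro 16plex LC-MS/MS with channel sums equalised.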

pictilisib = compound: CS(=O)(=O)N1CCN(Cc2cc3nc(-c4cccc5[nH]ncc45)nc(N4CCOCC4)c3s2)CC1 [pictilisib]
How it was run: as §1

crizotinib = compound: C[C@@H](Oc1cc(-c2cnn(C3CCNCC3)c2)cnc1N)c1c(Cl)ccc(F)c1Cl [crizotinib]
How it was run: as §1

[1] = compound: C[C@H](C1=CC=C(C=C1)C(=O)NC2=C3C=CNC3=NC=C2)N
How it was run: as §1

duvelisib = compound: C[C@H](Nc1ncnc2nc[nH]c12)c1cc2cccc(Cl)c2c(=O)n1-c1ccccc1 [duvelisib]
How it was run: as §1

gandotinib = compound: Cc1cc(Nc2cc(CN3CCOCC3)c3nc(C)c(Cc4ccc(Cl)cc4F)n3n2)n[nH]1 [gandotinib]
How it was run: as §1

tozasertib = compound: Cc1cc(Nc2cc(N3CCN(C)CC3)nc(Sc3ccc(NC(=O)C4CC4)cc3)n2)n[nH]1 [tozasertib]
How it was run: as §1

doramapimod = compound: Cc1ccc(-n2nc(C(C)(C)C)cc2NC(=O)Nc2ccc(OCCN3CCOCC3)c3ccccc23)cc1 [doramapimod]
How it was run: as §1

bafetinib = compound: Cc1ccc(NC(=O)c2ccc(CN3CC[C@H](N(C)C)C3)c(C(F)(F)F)c2)cc1Nc1nccc(-c2cncnc2)n1 [bafetinib]
How it was run: as §1

[2] = compound: Cc1cccc(CC(=O)N2CCc3c2ccc(-c2cn(C)c4ncnc(N)c24)c3F)n1
How it was run: as §1

nilotinib = compound: Cc1cn(-c2cc(NC(=O)c3ccc(C)c(Nc4nccc(-c5cccnc5)n4)c3)cc(C(F)(F)F)c2)cn1 [nilotinib]
How it was run: as §1

[3] = compound: Cc1nc(Nc2n[nH]c3c2CN(C(=O)N[C@H](CN(C)C)c2ccccc2)C3(C)C)c2sccc2n1
How it was run: as §1

dasatinib = compound: Cc1nc(Nc2ncc(C(=O)Nc3c(C)cccc3Cl)s2)cc(N2CCN(CCO)CC2)n1 [dasatinib]
How it was run: as §1

[4] = compound: Cc1ncc(-c2ccnc(Nc3ccc(S(C)(=O)=O)cc3)n2)n1C(C)C
How it was run: as §1

[5] = compound: Cn1cc(-c2ccc3c(c2)CCN3C(=O)Cc2cccc(C(F)(F)F)c2)c2c(N)ncnc21
How it was run: as §1

quisinostat = compound: Cn1cc(CNCC2CCN(c3ncc(C(=O)NO)cn3)CC2)c2ccccc21 [quisinostat]
How it was run: as §1

tipifarnib = compound: Cn1cncc1[C@@](N)(c1ccc(Cl)cc1)c1ccc2c(c1)c(-c1cccc(Cl)c1)cc(=O)n2C [tipifarnib]
How it was run: as §1

[6] = compound: NC(=O)Nc1cc(-c2cccc(F)c2)sc1C(=O)N[C@H]1CCCNC1
How it was run: as §1

[7] = compound: NC(=O)c1cnc(N[C@@H]2CCCC[C@@H]2N)nc1Nc1cccc(-n2nccn2)c1
How it was run: as §1

[8] = compound: NC1(c2ccc(-c3nc4ccn5c(=O)[nH]nc5c4cc3-c3ccccc3)cc2)CCC1
How it was run: as §1

Measured: log2 fold change

RBM5 (UniProt P52756)
Chain of UniProt P52756 (P52756 whole entry, looked up): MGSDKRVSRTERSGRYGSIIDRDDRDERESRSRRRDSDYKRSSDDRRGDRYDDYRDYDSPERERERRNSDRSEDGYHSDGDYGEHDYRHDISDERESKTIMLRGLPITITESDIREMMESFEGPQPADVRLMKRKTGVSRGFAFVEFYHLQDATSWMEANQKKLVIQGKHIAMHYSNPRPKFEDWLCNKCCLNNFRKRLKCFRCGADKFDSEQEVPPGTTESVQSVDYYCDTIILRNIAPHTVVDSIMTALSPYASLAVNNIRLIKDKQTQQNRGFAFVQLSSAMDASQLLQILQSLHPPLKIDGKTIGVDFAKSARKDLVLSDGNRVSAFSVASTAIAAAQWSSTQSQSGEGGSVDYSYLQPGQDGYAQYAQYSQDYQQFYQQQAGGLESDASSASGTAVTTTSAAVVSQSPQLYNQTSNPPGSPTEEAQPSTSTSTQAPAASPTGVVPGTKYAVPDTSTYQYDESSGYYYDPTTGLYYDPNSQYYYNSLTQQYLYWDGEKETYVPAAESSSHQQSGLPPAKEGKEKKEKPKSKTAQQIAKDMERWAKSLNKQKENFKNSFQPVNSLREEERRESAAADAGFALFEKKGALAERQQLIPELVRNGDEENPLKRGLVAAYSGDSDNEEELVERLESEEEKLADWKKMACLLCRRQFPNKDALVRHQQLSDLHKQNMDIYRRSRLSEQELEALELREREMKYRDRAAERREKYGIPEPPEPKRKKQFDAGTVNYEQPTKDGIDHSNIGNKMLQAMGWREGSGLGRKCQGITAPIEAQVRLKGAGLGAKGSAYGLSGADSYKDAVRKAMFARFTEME
inactive: lapatinib 0.029 | pictilisib -0.013 | crizotinib 0.005 | [1] -0.268 | duvelisib -0.058 | gandotinib -0.015 | tozasertib 0 | doramapimod 0.058 | bafetinib -0.051 | [2] 0.089 | nilotinib 0.146 | [3] -0.085 | dasatinib 0.073 | [4] 0.028 | [5] -0.003 | quisinostat 0.027 | tipifarnib -0.015 | [6] 0.009 | [7] 0.114 | [8] 0.185

RAB21 (UniProt Q9UL25)
Chain of UniProt Q9UL25 (Q9UL25 whole entry, looked up): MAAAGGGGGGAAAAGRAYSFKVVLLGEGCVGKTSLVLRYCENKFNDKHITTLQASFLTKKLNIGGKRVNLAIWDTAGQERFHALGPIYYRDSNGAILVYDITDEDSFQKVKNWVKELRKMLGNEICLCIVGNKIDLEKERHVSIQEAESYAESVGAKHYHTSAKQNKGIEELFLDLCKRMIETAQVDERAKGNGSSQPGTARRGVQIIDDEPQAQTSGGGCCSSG
inactive: lapatinib -0.028 | pictilisib -0.053 | crizotinib -0.001 | [1] 0.208 | duvelisib -0.087 | gandotinib -0.112 | tozasertib -0.013 | doramapimod -0.055 | bafetinib -0.059 | [2] -0.09 | nilotinib 0.069 | [3] -0.036 | dasatinib 0.043 | [4] -0.017 | [5] -0.022 | quisinostat -0.023 | tipifarnib -0.051 | [6] 0.019 | [7] -0.017 | [8] -0.007

RBBP8 isoform 2 (UniProt Q99708)
Chain of UniProt Q99708 (Q99708 whole entry, looked up): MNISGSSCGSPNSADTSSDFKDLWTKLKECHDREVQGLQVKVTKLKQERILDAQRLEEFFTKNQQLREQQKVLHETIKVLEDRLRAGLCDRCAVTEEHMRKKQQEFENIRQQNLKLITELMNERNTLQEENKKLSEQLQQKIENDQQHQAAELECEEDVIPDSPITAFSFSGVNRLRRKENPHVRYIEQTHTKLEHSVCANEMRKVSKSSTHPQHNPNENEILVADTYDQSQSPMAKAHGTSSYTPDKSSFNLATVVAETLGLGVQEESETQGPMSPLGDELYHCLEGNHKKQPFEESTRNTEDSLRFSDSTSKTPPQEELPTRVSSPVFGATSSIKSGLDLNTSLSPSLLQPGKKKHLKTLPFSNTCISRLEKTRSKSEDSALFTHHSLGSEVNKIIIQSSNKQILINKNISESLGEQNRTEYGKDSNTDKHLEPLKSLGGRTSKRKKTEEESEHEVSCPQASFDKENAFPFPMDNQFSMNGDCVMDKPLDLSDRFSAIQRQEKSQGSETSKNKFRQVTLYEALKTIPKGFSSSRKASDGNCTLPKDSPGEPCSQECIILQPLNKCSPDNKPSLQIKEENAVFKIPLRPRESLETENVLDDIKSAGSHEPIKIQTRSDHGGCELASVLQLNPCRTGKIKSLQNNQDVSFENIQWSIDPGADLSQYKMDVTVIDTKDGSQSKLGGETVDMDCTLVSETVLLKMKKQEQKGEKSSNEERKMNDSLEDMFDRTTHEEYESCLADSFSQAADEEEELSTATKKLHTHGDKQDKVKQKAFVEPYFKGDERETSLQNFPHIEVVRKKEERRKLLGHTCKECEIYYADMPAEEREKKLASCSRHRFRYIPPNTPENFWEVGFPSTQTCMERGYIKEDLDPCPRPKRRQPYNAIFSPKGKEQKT
inactive: lapatinib -0.042 | pictilisib 0.069 | crizotinib -0.085 | [1] 0.065 | duvelisib 0.032 | gandotinib -0.013 | tozasertib 0.177 | doramapimod 0.024 | bafetinib -0.079 | [2] 0.007 | nilotinib -0.07 | [3] -0.003 | dasatinib 0.063 | [4] 0.081 | [5] 0.031 | quisinostat 0.074 | tipifarnib 0.022 | [6] 0.033 | [7] 0.035 | [8] -0.026

S100A11 (UniProt P31949)
Chain of UniProt P31949 (P31949 whole entry, looked up): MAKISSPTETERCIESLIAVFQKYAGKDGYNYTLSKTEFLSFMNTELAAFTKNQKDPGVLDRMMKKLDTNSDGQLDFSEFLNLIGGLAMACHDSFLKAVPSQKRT
inactive: lapatinib 0.105 | pictilisib 0.006 | crizotinib 0.02 | [1] 0.097 | duvelisib 0.052 | gandotinib -0.042 | tozasertib -0.043 | doramapimod 0.003 | bafetinib -0.039 | [2] -0.032 | nilotinib 0.067 | [3] 0.007 | dasatinib 0.013 | [4] 0.056 | [5] -0.02 | quisinostat 0.05 | tipifarnib 0.041 | [6] -0.033 | [7] 0 | [8] -0.006

RRM1 (UniProt P23921)
Chain of UniProt P23921 (P23921 whole entry, looked up): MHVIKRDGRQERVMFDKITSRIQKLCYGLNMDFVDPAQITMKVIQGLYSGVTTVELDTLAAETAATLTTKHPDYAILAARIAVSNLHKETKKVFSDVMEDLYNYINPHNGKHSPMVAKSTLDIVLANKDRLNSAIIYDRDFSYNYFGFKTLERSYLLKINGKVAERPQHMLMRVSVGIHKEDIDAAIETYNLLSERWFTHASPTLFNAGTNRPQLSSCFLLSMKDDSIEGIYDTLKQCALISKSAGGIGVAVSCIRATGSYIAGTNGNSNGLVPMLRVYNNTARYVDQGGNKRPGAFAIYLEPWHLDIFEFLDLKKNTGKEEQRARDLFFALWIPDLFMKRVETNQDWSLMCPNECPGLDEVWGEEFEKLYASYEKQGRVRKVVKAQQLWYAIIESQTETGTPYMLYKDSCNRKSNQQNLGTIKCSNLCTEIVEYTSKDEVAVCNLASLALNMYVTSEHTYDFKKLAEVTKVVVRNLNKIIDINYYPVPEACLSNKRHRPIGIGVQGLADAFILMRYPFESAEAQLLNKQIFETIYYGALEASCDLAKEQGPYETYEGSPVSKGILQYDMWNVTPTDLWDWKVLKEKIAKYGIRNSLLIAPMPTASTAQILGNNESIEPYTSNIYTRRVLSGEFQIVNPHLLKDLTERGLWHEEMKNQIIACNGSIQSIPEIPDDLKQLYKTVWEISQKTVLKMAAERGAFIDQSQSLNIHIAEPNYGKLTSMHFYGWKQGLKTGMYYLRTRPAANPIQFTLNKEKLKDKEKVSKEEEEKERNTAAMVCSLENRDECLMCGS
inactive: lapatinib 0.003 | pictilisib 0.01 | crizotinib -0.025 | [1] -0.004 | duvelisib -0.052 | gandotinib -0.028 | tozasertib -0.036 | doramapimod -0.017 | bafetinib -0.018 | [2] 0.001 | nilotinib -0.003 | [3] 0.008 | dasatinib -0.026 | [4] 0.001 | [5] 0.016 | quisinostat -0.018 | tipifarnib 0.007 | [6] 0.016 | [7] -0.002 | [8] -0.038

RABGGTB (UniProt P53611)
Chain of UniProt P53611 (P53611 whole entry, looked up): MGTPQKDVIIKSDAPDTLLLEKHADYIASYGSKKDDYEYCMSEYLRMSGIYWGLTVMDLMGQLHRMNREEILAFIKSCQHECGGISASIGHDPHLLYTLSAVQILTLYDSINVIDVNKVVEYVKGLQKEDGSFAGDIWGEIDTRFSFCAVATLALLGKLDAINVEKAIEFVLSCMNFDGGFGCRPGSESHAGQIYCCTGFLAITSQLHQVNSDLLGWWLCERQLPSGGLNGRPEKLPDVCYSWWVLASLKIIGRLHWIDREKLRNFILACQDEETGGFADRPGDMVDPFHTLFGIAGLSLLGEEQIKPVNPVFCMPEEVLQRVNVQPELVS
inactive: lapatinib -0.02 | pictilisib 0.006 | crizotinib -0.031 | [1] 0.135 | duvelisib 0.043 | gandotinib -0.051 | tozasertib -0.023 | doramapimod 0.016 | bafetinib -0.087 | [2] 0.028 | nilotinib 0.005 | [3] 0.003 | dasatinib 0.017 | [4] 0.006 | [5] -0.009 | quisinostat -0.02 | tipifarnib -0.013 | [6] 0.033 | [7] -0.016 | [8] 0.031

SCML2 (UniProt Q9UQR0)
Chain of UniProt Q9UQR0 (Q9UQR0 whole entry, looked up): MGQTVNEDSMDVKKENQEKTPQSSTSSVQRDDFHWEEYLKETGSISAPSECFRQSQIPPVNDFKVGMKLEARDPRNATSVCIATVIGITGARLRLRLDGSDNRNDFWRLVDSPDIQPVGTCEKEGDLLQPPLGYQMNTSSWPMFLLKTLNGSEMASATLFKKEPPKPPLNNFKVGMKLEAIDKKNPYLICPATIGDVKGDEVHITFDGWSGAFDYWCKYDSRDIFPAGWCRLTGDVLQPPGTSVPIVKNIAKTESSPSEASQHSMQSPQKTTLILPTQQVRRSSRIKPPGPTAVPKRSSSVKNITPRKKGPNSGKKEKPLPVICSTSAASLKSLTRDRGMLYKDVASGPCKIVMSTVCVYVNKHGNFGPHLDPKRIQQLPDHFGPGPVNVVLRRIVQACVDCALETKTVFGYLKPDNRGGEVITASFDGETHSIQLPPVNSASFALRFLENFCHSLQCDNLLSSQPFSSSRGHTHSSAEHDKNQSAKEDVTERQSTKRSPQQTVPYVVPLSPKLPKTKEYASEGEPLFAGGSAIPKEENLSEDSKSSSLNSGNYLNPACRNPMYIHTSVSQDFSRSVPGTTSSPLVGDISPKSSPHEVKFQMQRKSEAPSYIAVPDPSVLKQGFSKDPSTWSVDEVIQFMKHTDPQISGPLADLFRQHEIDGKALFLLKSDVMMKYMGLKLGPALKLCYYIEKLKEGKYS
inactive: lapatinib 0.035 | pictilisib -0.027 | crizotinib -0.022 | [1] 0.034 | duvelisib 0.006 | gandotinib -0.045 | tozasertib 0.029 | doramapimod 0 | bafetinib -0.017 | [2] -0.014 | nilotinib 0.042 | [3] 0.004 | dasatinib -0.014 | [4] -0.06 | [5] 0.027 | quisinostat 0.007 | tipifarnib 0.065 | [6] 0.048 | [7] 0.012 | [8] -0.022

RAD51C (UniProt O43502)
Chain of UniProt O43502 (O43502 whole entry, looked up): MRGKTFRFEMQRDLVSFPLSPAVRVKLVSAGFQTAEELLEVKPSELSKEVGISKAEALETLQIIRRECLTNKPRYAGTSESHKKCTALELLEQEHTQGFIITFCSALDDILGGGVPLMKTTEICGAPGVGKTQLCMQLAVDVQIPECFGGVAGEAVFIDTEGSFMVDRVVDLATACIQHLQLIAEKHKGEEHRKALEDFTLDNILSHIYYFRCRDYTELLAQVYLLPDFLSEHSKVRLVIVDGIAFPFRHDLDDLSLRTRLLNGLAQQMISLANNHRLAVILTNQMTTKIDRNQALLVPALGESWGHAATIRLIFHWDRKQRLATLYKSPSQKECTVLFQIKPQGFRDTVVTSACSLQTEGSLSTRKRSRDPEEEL
inactive: lapatinib -0.042 | pictilisib -0.023 | crizotinib -0.074 | [1] -0.006 | duvelisib 0.022 | gandotinib 0.065 | tozasertib -0.089 | doramapimod 0.074 | bafetinib -0.119 | [2] -0.044 | nilotinib 0.013 | [3] 0.021 | dasatinib -0.014 | [4] 0.009 | [5] -0.019 | quisinostat 0.036 | tipifarnib 0.03 | [6] 0.051 | [7] 0.042 | [8] -0.021
